VDR inhibitor: inhibitors of human vitamin D receptor; Potency, µM, for inactives: max response, negative = inhibition, most hits filed as inhibitors; VDR-SRC2-3 peptide fluorescence polarization, 2 h; P11473; 400,000 compounds, 0.93% hits; note: % is set by controls: 0 for no effect and ±100 for the full control effect
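Inhibition of the VDR/SRC2-3 peptide interaction is quantified by fluorescence polarization. Compounds (23 nl, pintool) incubate with the reagents for 2 hours at ambient room temperature.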
HP1b chromo inh: inhibitors of HP1-beta chromodomain binding to methylated histone tails; AlphaScreen HP1-beta / biotin-H3K9me3 peptide binding; 390,000 compounds, 0.56% hits; P83916; Potency, µM (titrated, usually from 114 µM), for inactives: at the top dose activity change, negative = inhibition, usual class: inhibitors; AID 540317; note: nearly all actives have a fitted effect of over 70% in size
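Compound inhibition of the preformed complex between 50 nM HP1-beta and 50 nM biotinylated H3K9me3 peptide was read by AlphaScreen. Buffer was PBS pH 7.4 with 0.01% Tween-20. Incubations ran 30 min at room temperature, with 10 ug/mL donor/acceptor beads.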
BAZ2B inh: inhibitors of human BAZ2B bromodomain. Q9UIF8. AlphaScreen BAZ2B-H3K14Ac peptide displacement. Potency, µM (titrated, usually from 114 µM), for inactives: at the highest dose activity change, negative = inhibition, hits mostly inhibitors. 360,000 compounds, 4.4% hits. AID 504333; note: % is set by controls: 0 for no effect and ±100 for the full control effect; nearly all actives have a fitted effect of over 60% in size
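In this displacement format the biotinylated H3(5-23) peptide acetylated at Lys14 serves as ligand at 50 nM, with BAZ2B at 50 nM in PBS pH 7.4 containing 0.01% Tween-20. Donor and acceptor beads are 10 ug/mL final.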
JMJD2A Tudor: blocks the human JMJD2A Tudor domain | 390,000 compounds, 4.4% hits | Potency, µM (top dose mostly 114 µM), for the others: at the highest dose activity change, negative = inhibition, most hits filed as inhibitors | AlphaScreen JMJD2A-Tudor / H3K4me3 peptide binding | AID 504339; note: % is set by controls: 0 for no effect and ±100 for the full control effect; nearly all actives have a fitted effect of over 50% in size
PLK1 PBD inh: PLK1 (human) polo-box domain binding inhibition; P53350; Plk1 PBD binding of FITC phosphopeptide, fluorescence polarization; Potency, µM, for inactives: max response, negative = inhibition, most hits filed as inhibitors; 360,000 compounds, 2.8% hits; AID 720504; note: series mostly up to about 57 µM; % is set by controls: 0 for no effect and ±100 for the full control effect; nearly all actives have a fitted effect of over 65% in size
Target sequence (P53350 whole entry, looked up, the tested form may be a part): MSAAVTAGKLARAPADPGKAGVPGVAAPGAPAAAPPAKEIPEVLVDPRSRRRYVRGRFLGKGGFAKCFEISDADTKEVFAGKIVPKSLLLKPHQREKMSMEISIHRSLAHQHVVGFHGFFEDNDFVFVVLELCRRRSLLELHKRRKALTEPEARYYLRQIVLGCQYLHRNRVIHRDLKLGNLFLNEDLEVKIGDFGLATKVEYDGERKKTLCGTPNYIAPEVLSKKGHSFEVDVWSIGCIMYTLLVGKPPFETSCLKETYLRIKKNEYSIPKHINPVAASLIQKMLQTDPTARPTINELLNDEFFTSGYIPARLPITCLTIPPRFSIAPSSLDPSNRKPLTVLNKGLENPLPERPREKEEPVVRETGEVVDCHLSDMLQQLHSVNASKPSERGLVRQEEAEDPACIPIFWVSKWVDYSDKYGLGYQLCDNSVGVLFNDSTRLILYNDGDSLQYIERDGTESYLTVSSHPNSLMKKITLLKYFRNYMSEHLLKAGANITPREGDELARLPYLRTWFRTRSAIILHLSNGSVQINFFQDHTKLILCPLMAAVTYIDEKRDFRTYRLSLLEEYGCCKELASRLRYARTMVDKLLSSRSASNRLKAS
L3MBTL1 block: inhibitors of human L3MBTL1 | AlphaScreen L3MBTL1–H3K9me1 peptide binding | Potency, µM (doses to about 57.1 µM), for inactives: at the highest dose activity, negative = inhibition, hits mostly inhibitors | 230,000 compounds, 0.66% hits | AID 485360; note: % is set by controls: 0 for no effect and ±100 for the full control effect; nearly all actives have a fitted effect of over 60% in size
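AlphaScreen proximity signal between nickel-chelate acceptor and streptavidin donor beads (final 10 ug/mL) reports binding of 50 nM L3MBTL1 to 75 nM biotin-H3 K9me1 peptide; complex incubated with compounds 30 min at room temperature; cefsulodin titration as control.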
* = called active by the depositor; ? = inconclusive; . = not tested or not shown; [ ] = remark or other dose. This is a sample that favours compounds with a hit; in the whole collection about 6.9% have one here. Calls come from the whole dose curve; as a rule, active = well fitted curve in the direction sought with a large enough effect; inconclusive = small, poorly fitted or top-dose-only effect, or another doubt; inactive = no such curve, though single readings can be large; an effect the other way counts as inactive or inconclusive. Potency is the fitted concentration of half-maximal effect.

SMILES	VDR inhibitor	HP1b chromo inh	BAZ2B inh	JMJD2A Tudor	PLK1 PBD inh	L3MBTL1 block
COc1ccc(N2C(=S)N(C(=O)c3ccccc3)C(=Nc3ccccc3)C2=Nc2ccccc2)cc1	?	-53.2%	.	?	21.2µM*	.
COc1ccccc1NC(=O)CCS(=O)(=O)c1ccc2nc(C)sc2c1	4.8%	33.4%	-1.5%	10.6%	.	.
CNC(=O)C1CCC(Cn2c(=O)c3sccc3n(Cc3cc(C)ccc3C)c2=O)CC1 (stereo not drawn)	3.2%	52.9%	-3.1%	-3.0%	.	.
O=S(=O)(NCCSCc1ccc(Cl)cc1Cl)c1ccc2c(c1)OCCO2	-18.2%	1.7%	1.4%	79.4µM*	?	7.6%
C=C(C)C(=O)Nc1cccc(C2=NOC3(C2)C[C@@H](C(N)=O)N(C(=O)c2ccc(Cl)cc2)C3)c1 (stereo partly drawn)	-7.4%	7.94µM*	11.2µM*	7.08µM*	23.8µM*	.
Cc1nccn1-c1c([N+](=O)[O-])c(=O)n(C)c2ccccc12	-2.1%	26.6%	-1.7%	-6.5%	-7.5%	-3.5%
O=C1c2ccccc2C(=O)N1c1ccc2ncccc2c1	-9.6%	34.3%	.	-3.5%	.	.
O=C(O)C(Cc1ccc(Cl)cc1)NS(=O)(=O)c1ccc(Cl)cc1 (stereo not drawn)	10.1%	9.2%	-8.5%	-12.6%	-1.3%	.
Cc1ccc(NS(=O)(=O)c2cccc(F)c2)cc1C	.	.	.	-1.4%	.	.
Cc1c(C(=O)OCC(=O)N(C)CC(=O)Nc2ccc(F)cc2)oc2ccccc12	-16.4%	34.0%	6.0%	-6.8%	-23.9%	48.3%
COc1cc2c(cc1OC)/C(=C/C(=O)c1ccc(F)cc1)NCC2	4.1%	-29.8%	50.1µM*	?	6.6%	.
O=C(O)c1cccc(CSc2nc(-c3ccc(Cl)cc3)cc(C(F)(F)F)n2)c1	?	11.8%	?	?	26.7µM*	2.5%
COCCn1c(=S)[nH]c2cc(C(=O)NCC3CCCO3)ccc2c1=O (stereo not drawn)	11.8%	23.7%	?	17.8µM*	-23.4%	2.0%
N#C/C(=C\c1ccc(N2CCCCC2)o1)C(N)=O	-1.0%	8.0%	28.2µM*	-15.3%	87.6%	-15.7%
C=CCc1cccc(/C=N/NC(=O)CCCNc2ccc(C)cc2)c1O	-18.5%	?	31.6µM*	?	11.7%	-12.4%
Fc1ccccc1SCc1nnc(-c2ccccc2Br)o1	44.7µM*	-10.5%	83.7%	11.2µM*	3.36µM*	56.9%
COc1cccc(NC(=O)NCc2ccccc2F)c1	?	11.1%	11.7%	-11.3%	11.9µM*	-17.4%
COc1ccccc1-c1noc(-c2ccc(N3CCOCC3)c([N+](=O)[O-])c2)n1	3.2%	23.5%	-1.8%	-20.2%	.	.
COc1ccc(/C=C2/SC(=S)N(NS(=O)(=O)c3ccccc3)C2=O)cc1	?	1.3%	-28.3%	?	?	.
Cc1cc(C)c2cc(CN(Cc3ccco3)C(=S)NCC3CCCO3)c(=O)[nH]c2c1 (stereo not drawn)	-11.7%	-6.7%	?	-32.9%	-26.9%	-7.1%
CCCCCOc1ccc2oc(=O)c3c(c2c1)CCCN3C(=O)CN1CCCC(C(=O)OCC)C1 (stereo not drawn)	-7.3%	22.6%	-16.9%	-17.1%	-0.3%	.
CNS(=O)(=O)c1ccc(C)cc1	9.2%	14.7%	8.2%	-19.3%	-7.5%	.
Cc1ccccc1-n1c(-c2ccc(Br)o2)n[nH]c1=S	-9.8%	21.1%	.	25.1µM*	-3.3%	.
Cc1ccc(NC(=O)CNC(C)c2ccccc2)cc1 (stereo not drawn)	3.1%	30.4%	5.5%	4.9%	-8.7%	.
CCN(CC)CCOc1ccc(/C(=C(\Cl)c2ccccc2)c2ccccc2)cc1	15.5%	?	?	31.6µM*	-1.5%	-4.5%

Screening data as filed in PubChem BioAssay.
